GASC-1 inh = blocks human GASC-1 demethylase activity. Q9H3R0. GST-JMJD2C(1-420) H3K9me3 demethylation, DELFIA europium. inhibition, % at 2.35 µM. 330,000 compounds, 0.069% hits;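 active means more than half of a compound's replicate wells show inhibition beyond 50%, single wells judged on their own value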;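 further: signal counts dimethyl H3K9 product captured on neutravidin plate; 0% = median of DMSO wells and 100% = 0.3 times that DMSO median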
Target sequence (Q9H3R0 1-420 limits assumed): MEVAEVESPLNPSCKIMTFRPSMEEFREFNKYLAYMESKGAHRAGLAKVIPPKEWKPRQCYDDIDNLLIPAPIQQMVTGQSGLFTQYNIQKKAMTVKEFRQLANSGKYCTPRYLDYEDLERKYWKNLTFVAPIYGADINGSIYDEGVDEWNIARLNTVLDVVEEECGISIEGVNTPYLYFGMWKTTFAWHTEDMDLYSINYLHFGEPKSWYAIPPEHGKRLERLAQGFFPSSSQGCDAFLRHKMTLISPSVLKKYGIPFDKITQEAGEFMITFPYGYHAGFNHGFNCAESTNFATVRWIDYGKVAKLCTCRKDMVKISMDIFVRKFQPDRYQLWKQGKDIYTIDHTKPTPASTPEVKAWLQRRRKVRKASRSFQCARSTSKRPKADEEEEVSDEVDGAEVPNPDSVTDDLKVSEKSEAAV
ALR inh = human ALR oxidase inhibition via reduced H2O2; P55789; 290,000 compounds, 3.8% hits; inhibition, % (no concentration beside the values); purified ALR, DTT oxidation, H2O2 HRP-luminol luminescence;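 active means mean replicate inhibition above about 79%, with every replicate also reaching it, limit read from the data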
Target sequence (P55789 whole entry, looked up): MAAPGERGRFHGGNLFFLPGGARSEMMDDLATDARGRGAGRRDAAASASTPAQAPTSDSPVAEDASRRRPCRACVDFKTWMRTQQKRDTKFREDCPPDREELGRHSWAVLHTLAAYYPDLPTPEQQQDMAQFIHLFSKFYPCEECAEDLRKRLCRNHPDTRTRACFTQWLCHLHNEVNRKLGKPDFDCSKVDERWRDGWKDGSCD
MIN6 prolif = MIN6 beta-cell proliferation induction. MIN6 cells proliferation, ATPlite luminescence, 48 h; cells starved in 0.2% serum; 100% = growth in 10% serum. proliferation, % at 10 µM. 330,000 compounds, 0.29% hits;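 active means compounds whose signal lies at least 3.5 SD above the mean of all wells on their plate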;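 further: 0% = DMSO-treated cells in low-serum medium and 100% = 10% serum control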
PfM18AAP inh = blocks P. falciparum M18 aspartyl aminopeptidase; AID 1822; recombinant PfM18AAP, H-Glu-NHMec fluorogenic cleavage; 290,000 compounds, 1.2% hits; inhibition, % at 7.35 µM;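 active means inhibition above the campaign mean inhibition over all tested compounds plus 3 SD, cut at about 28% in these data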;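 further: 0% = plate median of test compound wells and 100% = 2 mM ZnCl2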
Exocytosis inh = lytic granule exocytosis inhibition | TALL-104 LAMP-1 surface exposure, flow cytometry; cells stimulated with thapsigargin and PMA | inhibition, % at 10 µM | 360,000 compounds, 0.66% hits;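 active means inhibition above about 55%, limit read from the data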
SMARCA2 act = SMARCA2 function activation, primary screen. MG213 cells, MMTV-luciferase reporter, dexamethasone, overnight. activation, % at 9.1 µM. 370,000 compounds, 1% hits. AID 652017; in the data active means activation above about 7.8%;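 further: 0% = vehicle wells and 100% = reference activator wells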
Active calls of the source: *; u = inconclusive; x = no result given. Shown are actives, neighbours in structure and some others; about 5.4% of the full set was active somewhere.

SMILES	GASC-1 inh	ALR inh	MIN6 prolif	PfM18AAP inh	Exocytosis inh	SMARCA2 act
O=C1[C@@H](c2ccccc2)CC[C@@H]2C=CC[C@H]3CCN1[C@@H]32	x	x	x	x	-4.1	2.6
O=C(O)c1ccccc1NS(=O)(=O)c1ccc(NN=Cc2ccccc2F)c([N+](=O)[O-])c1	5.8	11.0	-5.0	x	8.2	-0.5
CCN(CC)CCn1c2ccccc2c2n[nH]c(=S)nc21	-5.5	93.8*	-3.9	22.3	-14.3	-1.6
Cc1ccc(NC2CCCN(C(=O)c3snnc3C)C2)cc1C (configuration not stated)	-3.5	99.0*	-2.1	15.6	-4.3	-0.4
Cc1nc2ccc(S(=O)(=O)NC(C(=O)Nc3nccs3)C(C)C)cc2s1 (configuration not stated)	-4.9	91.8*	5.1	-1.4	1.9	-1.9
Nc1ccc(OC(=O)Nc2ccc(O)cc2)cc1	-9.8	99.2*	-2.5	14.5	-3.1	-6.0
COc1cccc(NC(=O)CN(C)C(=O)CSCC(=O)Nc2ccc(C)cc2)c1	4.0	99.5*	-3.8	x	-1.4	-0.2
Cc1ccc(-n2c(Cc3cccs3)nnc2SCC(=O)Nc2ccccc2-c2ccccc2)cc1	x	x	x	x	x	-5.0
CN1CCCN(S(=O)(=O)c2ccc3c(c2)n(C)c(=O)c(=O)n3C)CC1	x	x	x	x	x	-5.9
OC(c1cccc(CN2CCCCC2)c1)c1ncc(-c2cccc3ccccc23)[nH]1 (configuration not stated)	x	x	x	x	-4.9	-6.0
Nc1ccn([C@@H]2O[C@H](C(=O)N[C@H](Cc3ccccc3)C(=O)N3CCN(C(=O)N4CCCCC4)CC3)[C@@H](O)[C@H]2O)c(=O)n1	x	x	x	x	x	0.9
O=C(CSc1nc2[nH]ncc2c(=O)n1-c1ccccc1)N1CCCCCC1	0.9	-7.0	-0.8	34.4*	x	x
Clc1ccc(Cl)c(-c2ccc(/C=N/c3ncn[nH]3)o2)c1	0.6	3.2	-1.0	30.2*	3.1	-0.7
COc1ccc(-c2nc(CS(=O)CC(=O)NCc3ccc(F)cc3)c(C)o2)cc1 (configuration not stated)	-19.2	98.5*	2.4	-10.7	39.7	0.1
CCN(CCCNC(=O)C1CCCN(S(=O)(=O)c2cnc[nH]2)C1)c1ccccc1 (configuration not stated)	-10.2	97.5*	-2.0	4.0	-1.2	-0.3
Cc1cc(C)c(S(=O)(=O)NCC23C=CC(O2)C2C(=O)N(c4ccccc4)C(=O)C23)c(C)c1 (configuration not stated)	2.5	x	2.4	-7.6	76.9*	1.7
Cc1ccc(Sc2ccc(NC(=O)CCl)cc2)cc1C	20.9	98.3*	-6.1	0.1	-3.6	-5.6
NC1=NC[C@H](Cc2ccc(O)cc2)N1CCC12CC3CC(CC(C3)C1)C2	8.1	93.4*	-7.2	x	7.5	-0.6
O=[N+]([O-])c1ccc(Nc2ccc(N3CCOCC3)cc2)c([N+](=O)[O-])c1	-1.0	98.6*	-3.4	-12.7	-2.2	-0.4
c1ccc(-c2oc3ncnc(NCCCn4ccnc4)c3c2-c2ccccc2)cc1	-3.9	-7.4	-4.0	5.9	40.0	x
C=CCn1sc(N)c(C(=O)OCC)c1=S	0.8	99.2*	-2.7	3.2	0.3	0.8
COCCCN1C(=O)[C@H](CC(=O)N2CCOCC2)[C@]2(C(=O)OC)CCCCC=C12	x	x	x	x	x	-1.7
O=C(Nc1ccccc1F)C1CCN(C(=O)Cc2ccccc2)CC1	1.7	-17.3	-2.6	0.8	-0.3	1.9
Cc1[nH]c2ccccc2c1/C=N/Nc1nncn1N	5.0	72.2	-2.9	60.9*	0.7	-13.5
COC(=O)C1CN(Cc2ccccc2)CCS(=O)(=O)N1Cc1ccc(OC)cc1 (configuration not stated)	x	x	x	x	x	0.6
SMILES	GASC-1 inh	ALR inh	MIN6 prolif	PfM18AAP inh	Exocytosis inh	SMARCA2 act
COc1ccccc1-c1c(-c2ccc(O)cc2O)n[nH]c1C(F)(F)F	10.0	96.6*	-5.8	6.5	3.5	-8.3
C=CCOC(=O)C1=C[C@H](C(C)(C)C)[C@@H](CCCO)[C@H](OCC)O1	15.7	-3.5	-1.7	x	69.4*	-0.2
S=c1[nH]nc(C2CCCCC2)n1/N=C/c1cccc(Br)c1	2.1	x	2.5	6.1	-5.7	1.2
C(=C\c1ccccc1)/CN1CCN(C(c2cc3ccccc3o2)c2nnnn2C2CCCCC2)CC1 (configuration not stated)	x	x	x	x	25.2	0.2
Cc1ccc(NCc2ccccc2O)c(C)c1	-15.1	u	2.2	-3.8	-2.2	1.1
CCCCN1CCS(=O)(=O)N(Cc2cn(Cc3ccccc3Br)nn2)C(C(=O)OC)C1 (configuration not stated)	x	x	x	x	x	-1.9
CCOc1cc(CCNC(=O)c2cc3ccsc3n2C)ccc1OC	x	x	x	x	x	0.5
O=C(Nc1ccc(Nc2ccccc2)cc1)C1CC1	-1.3	99.7*	-1.7	-0.8	-1.5	2.0
CCCc1nc(SCC(=O)c2ccc3c(c2)NC(=O)CO3)[nH]c(=O)c1CC	x	x	x	x	-2.3	-1.6
O=C(COc1ccccc1F)OCC(=O)c1ccc([N+](=O)[O-])cc1	0.0	79.2*	-2.9	x	4.9	-0.4
Cc1ccc(C(=O)/C=C\C(=O)c2ccc(C)cc2)cc1	-0.5	97.9*	x	-10.0	55.3	2.5
COc1cc(/C=C2/SC(=O)NC2=O)ccc1Oc1ccc([N+](=O)[O-])cc1[N+](=O)[O-]	1.6	96.7*	-3.7	-1.0	4.0	-2.9
O=C(O)CSc1cc(C(=O)c2ccccc2O)cn2c(=O)c3c(-c4ccccc4)csc3nc12	-0.1	97.6*	-5.3	-0.6	9.5	0.5
COc1ccccc1N1CSC2=C(C#N)C(c3ccc(SC)cc3)CC(=O)N2C1 (configuration not stated)	-4.5	x	-1.9	30.3*	1.3	-1.7
O=C(O)c1cccnc1Oc1ccccc1	-7.1	3.2	-0.9	5.1	1.1	-1.3
CC(C)c1ccc(NC2CCCN(C(=O)c3cccc4nccnc34)C2)cc1 (configuration not stated)	25.4	65.7	-0.4	6.5	-1.3	-1.8
O=C(CSc1ccc2c(c1)OCCO2)Nc1ccc(Cl)cn1	25.1	88.6*	-0.5	3.4	-3.7	0.4
COC(=O)c1ccc(Cn2ccc3ccc(-c4ccc5ccn(C(=O)c6ccc(C)cc6)c5c4)cc32)cc1	x	x	x	x	x	-2.4
COC(=O)[C@]12C=CCN1[C@@H](c1ccc(Cl)cc1)c1c(c3ccccc3n1S(=O)(=O)c1ccc(C)cc1)C2	x	x	x	x	x	-5.0
Cc1cc(N(C)C)ccc1N=Nc1ccc(N)cc1	3.4	44.8	-3.6	x	3.7	-4.8
Cc1cc(Cc2cc(C)c(N)cc2C)c(C)cc1N	2.4	97.0*	-1.9	-0.3	3.3	-0.6

High-throughput results from PubChem BioAssay.
